CHRM1 PAM: positive allosteric modulators of human M1 muscarinic receptor; P11229; CHO-K1 hM1, Fluo-8 calcium fluorescence, ACh EC20; 0% = ACh EC20, 100% = maximal ACh; activation, % at 3 µM; hit rate 0.088% among 360,000; in the data active means activation above about 19%, passing the limit was not always enough
Target sequence (P11229 whole entry, looked up): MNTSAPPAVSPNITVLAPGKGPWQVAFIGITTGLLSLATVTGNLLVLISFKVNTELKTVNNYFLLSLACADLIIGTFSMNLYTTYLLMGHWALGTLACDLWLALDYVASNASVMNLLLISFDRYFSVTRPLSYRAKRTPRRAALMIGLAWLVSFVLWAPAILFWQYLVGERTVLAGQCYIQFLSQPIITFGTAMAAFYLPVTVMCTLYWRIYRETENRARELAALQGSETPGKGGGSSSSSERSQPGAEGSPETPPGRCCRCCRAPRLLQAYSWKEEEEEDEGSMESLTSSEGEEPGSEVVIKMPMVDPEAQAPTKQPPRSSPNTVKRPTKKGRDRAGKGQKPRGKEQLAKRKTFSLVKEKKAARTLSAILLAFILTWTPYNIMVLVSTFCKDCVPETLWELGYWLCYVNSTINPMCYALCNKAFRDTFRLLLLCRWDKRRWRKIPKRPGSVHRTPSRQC
CHO-K1 Ca antag: counter-screen for M1 antagonists: effect in parental CHO-K1 cells. ATP-induced calcium, Fluo-8 fluorescence. inhibition, % at 3 µM. hit rate 0.6% among 360,000;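 active means inhibition above a per-plate cutoff, the plate's mean sample inhibition plus 3 SD, cut at about 24% in these data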;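 further: 0% = DMSO plus EC80 ATP and 100% = DMSO alone without ATP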
CHRM1 agonist: activates human CHRM1 receptor | P11229 | CHO-K1 hM1, Fluo-8 calcium fluorescence, agonist mode; 0% DMSO, 100% acetylcholine EC100 | activation, % at 3 µM | hit rate 0.33% among 360,000 | AID 588814;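 active means activation above the run's mean compound activation plus 3 SD, cut at about 16% in these data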;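 further: peak over basal fluorescence ratio within a 140 s kinetic read after compound addition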
CHO-K1 Ca PAM: counter-screen for M1 PAMs: effect in parental CHO-K1 cells | ATP EC20, Fluo-8 calcium fluorescence; 0% at ATP EC20, 100% at ATP max | activation, % at 3 µM | hit rate 0.02% among 360,000 | AID 602247;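 active means activation above the run cutoff, the mean activation of all test compounds plus 3 SD, cut at about 40% in these data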;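 further: peak over basal fluorescence ratio in a 140 s read after ATP addition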
CHO-K1 Ca ag: nonselective activator or artifact in parental CHO-K1 cells; Fluo-8 calcium fluorescence; scaled to maximal ATP response, vehicle zero; activation, % at 3 µM; hit rate 0.48% among 360,000; in the data active means activation above about 15%;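 further: untransfected CHO-K1 host cells lacking M1 receptor as counterscreen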
CHRM1 antagonist: antagonists of human M1 muscarinic receptor; P11229; CHO-K1 hM1, Fluo-8 calcium fluorescence, ACh EC80 antagonist; inhibition, % at 3 µM; hit rate 1.3% among 360,000; AID 588852;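 active means percent inhibition above its own plate's cutoff, namely the mean of that plate's compound wells plus 3 SD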;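 further: peak over basal fluorescence ratio during 140 s after agonist addition; 0% = ACh EC80 plus DMSO and 100% = DMSO alone without agonist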
Starred values were filed as active, the others as inactive; / = no result shown. Most compounds without a hit are left out; they make up all but 2.4% or so of the library.

SMILES	CHRM1 PAM	CHO-K1 Ca antag	CHRM1 agonist	CHO-K1 Ca PAM	CHO-K1 Ca ag	CHRM1 antagonist
CC1=C(C(=O)N(C(C)C)C(C)C)CC(CC(=O)NCCN2CCOCC2)C(=O)N1Cc1ccc(C(C)(C)C)cc1 (centres undefined)	4	10	-11	10	0	5
Cc1c(NC(=O)c2ccc(S(=O)(=O)Nc3ccccc3F)cc2)c(=O)n(-c2ccccc2)n1C	-22	-3	-6	-11	0	35*
CC1(c2ccc([N+](=O)[O-])cc2)Nc2ccccc2S1 (centres undefined)	4	13	0	1	15*	-3
COc1ccc(S(=O)(=O)N(C)c2ccc(C(=O)N3CCC(C(N)=O)CC3)cc2)cc1	4	-3	-5	2	0	-10
C=CC[C@@H](CC(=O)N(CCO)Cc1ccccc1)C(=O)N[C@H](COC(=O)[C@@H](CC=C)Cc1ccc(F)cc1)c1ccccc1	-1	-13	-2	-3	1	7
CCOc1cc(/C=C(\C#N)C(=O)NCc2cccnc2)ccc1O	12	32*	-3	-15	9	-6
CCOC(=O)C1(C)CCN1C(=O)c1cc(C)n(C(C)(C)C)n1 (centres undefined)	11	13	-2	1	0	-21
CN(C)c1ccnc(Nc2ccc(O)cc2)c1C#N	9	2	-13	4	0	-6
Nc1nonc1-n1nnc(C(=O)N/N=C/c2ccc(F)cc2)c1-c1ccc2c(c1)OCO2	4	-19	2	4	1	-8
COc1ccc(CNC(=O)CN2CCN(C(c3ccccc3)c3ccccc3)CC2)cc1	-19	-5	-6	-5	0	34*
COC(=O)c1cc(OC(=O)CCc2ccc(OC)c(OC)c2)cc(C(=O)OC)c1	8	-10	-5	10	2	-12
CCC(=O)Oc1ccc(NC(=O)c2ccc(S(=O)(=O)N3CCCC3)cc2)cc1	1	8	-5	5	3	-6
O=[N+]([O-])/C=C/c1cn(Cc2ccc(F)cc2)c2ccccc12	15	8	-3	5	1	33*
CN(C)CCNC(=O)c1ccc2c(c1)NC(=O)c1ccccc1S2	7	-14	-9	5	1	-10
Cc1ccc(/C=C2\CCC3=C2OC(N)=C(C#N)C3c2ccc(C)cc2)cc1 (centres undefined)	-12	35*	27*	-12	16*	50*
C[C@@H]1CN([C@H](C)CO)C(=O)CCCn2nncc2CO[C@@H]1CN(C)S(=O)(=O)c1ccccc1C#N	27*	-10	-8	15	0	-29
CC(C(=O)Nc1nccs1)N1C(=O)c2ccccc2S1(=O)=O (centres undefined)	1	-3	-3	3	1	-7
COc1ccc(N(C)S(=O)(=O)c2cccc(C(=O)OCC(=O)c3c(N)n(C)c(=O)n(C)c3=O)c2)cc1	-23	8	6	-16	21*	42*
Cc1ccccc1NS(=O)(=O)c1cc2c3c(c1)CC(=O)N3CCC2	4	5	3	6	17*	-2
O=C1OC(c2ccccc2)=N/C1=C/c1cccc(OC(=O)c2cccs2)c1	2	43*	-2	7	2	-15
CCCC(=O)N(Cc1cc(=O)[nH]c2ccccc12)c1ccc(C)cc1	-28	-4	1	22	2	57*
Cc1nc2ccccc2c2oc(C(=O)Nc3ccc(C(C)C)cc3)cc12	1	25*	-4	-12	0	10
Cc1c(N=C/C=C/c2ccccc2)c(=O)n(-c2ccccc2)n1C	-31	-26	-14	18	1	100*
CCOC(=O)c1ccc(NC(=S)NCC(O)c2ccccc2)cc1 (centres undefined)	-14	12	-3	6	13	34*
CC(C)Oc1ccc(C2C(C#N)=C(N)Oc3c2oc(CO)cc3=O)cc1 (centres undefined)	7	2	-4	19	15*	-1
SMILES	CHRM1 PAM	CHO-K1 Ca antag	CHRM1 agonist	CHO-K1 Ca PAM	CHO-K1 Ca ag	CHRM1 antagonist
CC(=O)Nc1ccc(NC(=O)CSc2nnnn2-c2ccc(F)cc2)cc1	10	-6	-2	10	1	-9
CCC(C)[C@@H](NC(=O)OC(C)(C)C)c1nnc(S(=O)(=O)Cc2cccc(C)c2)o1 (some centres undefined)	7	26*	-4	-10	0	4
Cn1c(=O)[nH]c(=O)c2c1nc(N1CCc3ccccc3C1)n2CCSc1nc2ccccc2s1	16	-14	-2	24	0	-16
CCOC(=O)c1ccc(NC(=O)C(=O)NCc2ccco2)cc1	5	-4	-5	18	0	-4
C=CC[C@@H](CC(=O)NCCO)C(=O)NC[C@H](OC(=O)[C@@H](CC=C)Cc1ccc(F)cc1)c1ccccc1	-31	0	-5	-2	9	53*
O=C(c1ccc2c(c1)OCO2)C1CCCN(C2CCN(CCc3ccccc3)CC2)C1 (centres undefined)	-35	-15	-14	21	1	74*
Cn1ncc(Cl)c(Oc2ccc(Cl)cc2)c1=O	-4	-4	-10	17	0	3
COc1ccc(C(=O)N2CCN(S(=O)(=O)c3ccc(Cl)cc3)CC2)cc1OC	8	-7	-5	20	2	-7
O=C(Cn1nc(-c2cccc(Cl)c2)ccc1=O)NCC1COCCO1 (centres undefined)	5	0	-4	0	1	0
O=C(COc1ccc(Nc2ccccc2)cc1)Nc1ccncc1	-9	9	3	-18	15*	23
Cc1cc(C)nc(N2CCCC(C(=O)NCc3ccc4c(c3)OCO4)C2)n1 (centres undefined)	4	-17	-4	9	0	-7
CCC12CN3CC(CC)(CN(C1)C3c1ccc([N+](=O)[O-])o1)C2=O (centres undefined)	9	2	-8	11	0	-7
O=C(COC(=O)c1ccc2ccccc2n1)NCc1ccccc1	11	-10	-3	24	0	-6
CC(C)(C)c1ccc(OCCCN2CCCC2)cc1	5	-3	-8	17	2	-17
COc1ccc(Nc2ncnc3c2c(C)c(C)n3CCO)cc1	-7	-2	-7	-5	1	13
COc1cc(NC(=O)c2ccccc2)c(OC)cc1NC(=O)CN1CCCCC1	-8	26*	-3	-6	0	17
O=C(CSc1ccsc1[N+](=O)[O-])NC1CCCC1	10	26*	-8	-14	-1	1
CCCNC(=O)C1(C)CCCN(Cc2ccc3c(c2)OCO3)C1 (centres undefined)	10	-4	-6	16	1	-15
O=C(Nc1c(F)cc(F)cc1Br)c1cc(-c2ccc(O)cc2)on1	2	7	18*	3	3	-2

Bioassay records from PubChem.
